TDP1 cell CPT – DT40-hTDP1 cell growth loss with CPT. Potency, µM (series often up to 46.2 µM), hits mostly inhibitors. AID 686979. hit rate 12% among 420,000. chicken DT40 Tdp1-/-;hTDP1 cells + 20 nM CPT, ATP luminescence, 48 h; further: nearly all actives have a fitted effect of over 55% in size
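Chicken DT40 Tdp1-/- cells complemented with human TDP1, 400 cells/well, exposed to compounds plus 20 nM camptothecin for at least 48 h at 37 C; viability read as ATP content by CellTiter-Glo luminescence.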
DT40 TDP1 no CPT – qHTS for Inhibitors of human tyrosyl-DNA phosphodiesterase 1 (TDP1): qHTS in cells in absence of CPT; DT40 Tdp1-/- hTDP1 cells, no CPT, ATP luminescence, 48 h; Potency, µM (highest dose often 46.2 µM), usual class: inhibitors; hit rate 15% among 420,000; further: nearly all actives have a fitted effect of over 55% in size
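Luminescent ATP content (CellTiter-Glo) served as the growth readout. Knockout chicken DT40 cells expressing human TDP1 were exposed to compounds without camptothecin for a minimum 48 hr at 37 °C.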
HT1080NT lethal – kills 2HG-producing HT-1080-NT fibrosarcoma cells; HT-1080-NT fibrosarcoma viability, CellTiter-Glo ATP luminescence, 48 h; Potency, µM (top dose mostly 46.1 µM), actives largely listed as cytotoxic; hit rate 1.6% among 360,000;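 further: NT is the 2HG producing partner of a matched IDH1 knockdown line; nearly all actives have a fitted effect of over 55% in size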
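HT-1080-NT; 750 cells/well; 5% FBS RPMI; 48 h compound, 37 degrees C; CellTiter-Glo luminescence; curve fitting and curve-class assignment.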
KB-3-1 tox – KB-3-1 parental cell cytotoxicity | KB-3-1 viability, CellTiter-Glo ATP luminescence, 72 h | Potency, µM (top dose mostly 46.1 µM), most hits filed as cytotoxic | hit rate 1.4% among 400,000 | AID 1347075; further: nearly all actives have a fitted effect of over 60% in size
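Screening of KB-3-1 cells (DMEM, 10% FBS, phenol-red free) ran from lowest to highest compound concentration; after 72 h at 37 °C viability was read luminescently and curves fitted.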
HT1080 IDH1KD tx – kills HT-1080 cells with IDH1 knockdown. AID 686971. hit rate 2% among 360,000. HT-1080 IDH1 knockdown viability, ATP luminescence, 48 h. Potency, µM (titrated, usually from 46.1 µM), usual class: cytotoxic
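Cytotoxicity counter-line: IDH1KD HT-1080, 48 h, CellTiter-Glo. Curves classed by r2, magnitude and activity.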
KB-V1 MDR tox – kills drug-selected multidrug resistant KB-V1 cells; KB-V1 MDR cells viability, CellTiter-Glo, 72 h; Potency, µM (titrated, usually from 46.1 µM), hits mostly cytotoxic; hit rate 3.4% among 400,000; AID 1347076; further: nearly all actives have a fitted effect of over 60% in size
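Drug-selected KB-V1 cells, grown in DMEM lacking phenol red with 10% FBS, receive compound titrations; after three days at 37 degrees C, surviving cell ATP is quantified by CellTiter-Glo luminescence and responses normalized and curve-fitted.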
Of the large screens only hits and unclear results are named; the others gave an inactive call. Shown are actives, neighbours in structure and some others; about 19% of the full set was active somewhere. The call rests on the fitted dose curve; in most records, active means well fitted curve in the direction sought with a large enough effect; inconclusive means small, poorly fitted or top-dose-only effect, or another doubt; inactive means no such curve, though single readings can be large; an effect the other way counts as inactive or inconclusive.

CN(Cc1ccccc1)C(=O)c1ccc(NC(=O)C2CCCN(C(=O)OC(C)(C)C)C2)cc1 (configuration not stated)	TDP1 cell CPT inconclusive, DT40 TDP1 no CPT 18.4µM, KB-3-1 tox inconclusive
COc1ccc(NC(=O)CC2C(=O)N(c3ccc(Cl)cc3)C(=S)N2CCc2ccccn2)cc1 (configuration not stated)	TDP1 cell CPT 25.9µM, DT40 TDP1 no CPT inconclusive, KB-3-1 tox inconclusive, KB-V1 MDR tox inconclusive
COc1ccc(-c2cc(C(F)(F)F)nc(SCCC(=O)N3CCN4CCCC4C3)n2)cc1 (configuration not stated)	TDP1 cell CPT inconclusive, DT40 TDP1 no CPT 26µM, KB-V1 MDR tox inconclusive
COc1cc(OC)cc(C(=O)NC(=S)NNC(=O)[C@H]2C[C@@H]2c2ccccc2)c1	TDP1 cell CPT inconclusive, DT40 TDP1 no CPT 18.4µM, KB-V1 MDR tox inconclusive
COc1ccc(/C=C(\C#N)c2nc3ccccc3[nH]2)cc1O	TDP1 cell CPT 14.6µM, DT40 TDP1 no CPT 20.6µM, HT1080 IDH1KD tx inconclusive
O=Nc1c(O)n(Cc2cccc(Cl)c2)c2ccccc12	HT1080NT lethal 14.6µM, HT1080 IDH1KD tx 18.4µM
Cn1nnnc1SCCCNCc1cccc(OCc2ccc(F)cc2)c1	TDP1 cell CPT inconclusive, DT40 TDP1 no CPT 23µM (no result: HT1080NT lethal, HT1080 IDH1KD tx)
O=S(=O)(c1ccc(Cl)cc1)N1CCN(c2nc(C(F)(F)F)nc3ccccc23)CC1	TDP1 cell CPT inconclusive, DT40 TDP1 no CPT inconclusive
OCCNC(=S)Nc1cccc(Cl)c1Cl	none
CCN(CC)c1ccc(/C=N/NC(=O)c2ccco2)cc1	TDP1 cell CPT inconclusive, DT40 TDP1 no CPT 3.26µM, HT1080NT lethal inconclusive, KB-3-1 tox 3.66µM, HT1080 IDH1KD tx 2.59µM
O=C(COC(=O)C1(c2ccccc2)CC1)NNC(=O)c1ccccc1	none
COc1cc(OC)c(OC)cc1/C=C/C(=O)OCC(=O)Nc1c(C)n(C)n(-c2ccccc2)c1=O	TDP1 cell CPT inconclusive, DT40 TDP1 no CPT 1µM
CC(C)C(CO)N1CCN(Cc2ccccc2)CCC1=O (configuration not stated)	none
CC(C)(C)c1cc(NC(=O)C2(C)CCN2C(=O)c2ccccc2CCc2ccccc2)no1 (configuration not stated)	TDP1 cell CPT inconclusive, DT40 TDP1 no CPT 20.6µM
COCCN1CCN(C(=O)c2cnn(-c3nccc(-c4ccccc4F)n3)c2-c2ccco2)CC1	none (no result: HT1080NT lethal, KB-3-1 tox, HT1080 IDH1KD tx, KB-V1 MDR tox)
COc1ccccc1CN1CCOc2ccc(CN3CCC(Oc4cccnc4)CC3)cc2C1	DT40 TDP1 no CPT inconclusive (no result: HT1080NT lethal, KB-3-1 tox, HT1080 IDH1KD tx, KB-V1 MDR tox)
Cc1c(C(=O)N2CCOCC2)c(S(=O)(=O)Nc2ccc(C(C)C)cc2)c(C)n1C	TDP1 cell CPT 13µM, DT40 TDP1 no CPT inconclusive
COc1ccc(NC(=O)C(=O)NCC2CCCN2S(=O)(=O)c2cccs2)cc1 (configuration not stated)	TDP1 cell CPT 2.3µM, DT40 TDP1 no CPT 2.1µM, HT1080NT lethal inconclusive, KB-3-1 tox inconclusive, HT1080 IDH1KD tx inconclusive, KB-V1 MDR tox inconclusive
CCN(CC)C(=O)c1cc(C(C)(C)C)c(O)c(C(C)(C)C)c1	TDP1 cell CPT inconclusive, DT40 TDP1 no CPT inconclusive
CCc1nc2ccccc2n1CCCCOc1ccc(C)cc1	TDP1 cell CPT inconclusive, DT40 TDP1 no CPT 8.2µM, KB-3-1 tox inconclusive (no result: HT1080NT lethal, HT1080 IDH1KD tx)
CCN(CC)C(=O)Cn1c(=O)n(-c2ccc(Cl)cc2)c(=O)c2c3c(sc21)CCCCC3	TDP1 cell CPT inconclusive, DT40 TDP1 no CPT inconclusive (no result: HT1080NT lethal, HT1080 IDH1KD tx)
COc1ccc(CN2CCOc3ccc(C(O)c4cccnc4)cc3C2)cc1O (configuration not stated)	none (no result: HT1080NT lethal, KB-3-1 tox, HT1080 IDH1KD tx, KB-V1 MDR tox)
O=C(NC(=S)Nc1ccc2nc[nH]c2c1)c1ccccc1	KB-3-1 tox inconclusive

Screens (PubChem)
